Data on eight molecules can be found in PubChem BioAssay (NCI).

About 83,000 compounds went through this panel and 20% of them were active in at least one assay; those are over-represented in the sample as a whole.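 In brief: 96-well plates, 48 h treatment, single concentration, percent growth endpoint.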 Values without a mark were called inactive. Active and inactive are the calls of the source. Rule for the calls: active = growth percent below 10; inactive = the rest.

Among the test systems are DU-145 prostate; K-562 leukemia; MALME-3M melanoma; MDA-MB-231 breast; RXF 393 renal; SF-268 CNS; SF-295 CNS; SF-539 CNS; UACC-257 melanoma; M14 melanoma; HCT-15 colon; HT29 colon; SNB-75 CNS; U251 CNS; PC-3 prostate; SK-MEL-5 melanoma; UACC-62 melanoma; LOX IMVI melanoma; SK-MEL-28 melanoma.
What all share (assay): NCI-60 one-dose screen, 48 h (100 = growth as untreated, 0 = no growth, -100 = all killed)
What all share (settings): 10 µM unless noted

As to `O=C(O)c1cccnc1Br`, the growth in the assay with DU-145 prostate is 129%; in the assay on K-562 leukemia, 109%; with MALME-3M melanoma it was 109%; in the assay with MDA-MB-231 breast, 107%; in the assay with RXF 393 renal, 121%; in the assay with SF-268 CNS, 110%. For the same molecule, the growth in the assay with SF-295 CNS is 96.1%; in the assay on SF-539 CNS, 91.9%; in the assay on UACC-257 melanoma, 106%; with M14 melanoma, 99.7%; in the assay on HCT-15 colon, 97.6%; in the assay on HT29 colon, 109%. In addition, the growth with SNB-75 CNS was 86.2%; in the assay on U251 CNS, 97.9%; in the assay with PC-3 prostate it was 108%; in the assay with SK-MEL-5 melanoma, 109%; in the assay with UACC-62 melanoma, 96%; in the assay with LOX IMVI melanoma, 96.6%. Further, in the assay on SK-MEL-28 melanoma, the growth is 112%.
For the molecule `Cn1c2c(Cl)c(Cl)ccc2c2ccn3c(=O)c4ccccc4nc3c21`, the growth in the assay on DU-145 prostate was 120%; with K-562 leukemia, 109%; in the assay on MALME-3M melanoma, 102%; in the assay on MDA-MB-231 breast it was 99.5%; in the assay with RXF 393 renal it was 117%; with SF-268 CNS, 105%. Further, the growth is 102% in the assay on SF-295 CNS; 95.7% with SF-539 CNS; 97% with UACC-257 melanoma; 101% in the assay on M14 melanoma; 102% with HCT-15 colon; 105% in the assay with HT29 colon. In addition, the growth in the assay with SNB-75 CNS is 91.6%; in the assay on U251 CNS, 100%; in the assay on PC-3 prostate, 101%; in the assay on SK-MEL-5 melanoma it was 95.2%; in the assay on UACC-62 melanoma it was 90.6%; in the assay on LOX IMVI melanoma, 104%. The growth in the assay with SK-MEL-28 melanoma was 117%.
For the molecule `C/C=C/C(N)=O`, the growth is 106% with DU-145 prostate; 109% in the assay on K-562 leukemia; 99.7% with MALME-3M melanoma; 108% in the assay on MDA-MB-231 breast; 108% in the assay on RXF 393 renal; 104% with SF-268 CNS. Besides, the growth is 106% in the assay with SF-295 CNS; 101% with SF-539 CNS; 108% in the assay with UACC-257 melanoma; 95.5% in the assay on M14 melanoma; 96.9% with HCT-15 colon; 102% in the assay with HT29 colon. The growth in the assay with SNB-75 CNS is 90.6%; in the assay with U251 CNS, 104%; in the assay on PC-3 prostate it was 93.9%; with SK-MEL-5 melanoma, 96.7%; with UACC-62 melanoma, 105%; in the assay on LOX IMVI melanoma, 99.3%. In the assay with SK-MEL-28 melanoma, the growth was 93%.
For `CC(=O)CC(C)(C)c1ccc(Cl)cc1`, the growth was 108% with DU-145 prostate; 101% in the assay on K-562 leukemia; 108% in the assay on MALME-3M melanoma; 106% in the assay on MDA-MB-231 breast; 98% with RXF 393 renal; 95.7% in the assay on SF-268 CNS. In addition, the growth with SF-295 CNS was 101%; in the assay on SF-539 CNS it was 102%; with UACC-257 melanoma, 101%; in the assay on M14 melanoma it was 96.8%; with HCT-15 colon, 101%; with HT29 colon, 98.1%. In addition, the growth with SNB-75 CNS was 81.9%; in the assay with U251 CNS, 98.7%; in the assay with PC-3 prostate, 93.6%; in the assay with SK-MEL-5 melanoma it was 108%; in the assay on UACC-62 melanoma, 101%; in the assay with LOX IMVI melanoma it was 97.3%. In the assay on SK-MEL-28 melanoma, the growth is 115%.
Regarding `CC1(C)CC(C(=O)OCCCCCCCCCCC[P+](c2ccccc2)(c2ccccc2)c2ccccc2)C(C)(C)N1O` (configuration not stated), the growth in the assay with DU-145 prostate is -85.3% (active); in the assay on K-562 leukemia it was -76.3% (active); in the assay with MALME-3M melanoma it was -68.3% (active); with MDA-MB-231 breast, -70.2% (active); with RXF 393 renal it was -68.8% (active); in the assay with SF-268 CNS it was -92.9% (active). Also, the growth in the assay with SF-295 CNS is -71.3% (active); with SF-539 CNS, -93.1% (active); in the assay with UACC-257 melanoma, -77.1% (active); in the assay with M14 melanoma, -13.2% (active); in the assay on HCT-15 colon, 88.5%; with HT29 colon it was -33.9% (active). Further, the growth with SNB-75 CNS is -57.9% (active); in the assay on U251 CNS, 110%; in the assay on PC-3 prostate it was -70.1% (active); in the assay with SK-MEL-5 melanoma, -97.6% (active); in the assay with UACC-62 melanoma, -69.3% (active); in the assay with LOX IMVI melanoma, 117%. Besides, the growth with SK-MEL-28 melanoma is -95.2% (active).
Consider `CN1CCN(Cc2ccc(NC(=O)c3[nH]ncc3Nc3ncnc4[nH]ccc34)cc2)CC1`, for which the growth with DU-145 prostate was 3.78% (active); with K-562 leukemia, 5.62% (active); with MALME-3M melanoma, -23.3% (active); with MDA-MB-231 breast, 0.311% (active); in the assay on RXF 393 renal, -70.2% (active); in the assay with SF-268 CNS, -6.72% (active). In addition, the growth is 9.36% (active) with SF-295 CNS; -65% (active) in the assay on SF-539 CNS; 15.7% with UACC-257 melanoma; 0.163% (active) in the assay with M14 melanoma; 15.6% with HCT-15 colon; 1.32% (active) with HT29 colon. Further, the growth was -39.1% (active) with SNB-75 CNS; 7.23% (active) in the assay with U251 CNS; 5.02% (active) with PC-3 prostate; -25.4% (active) in the assay on SK-MEL-5 melanoma; 6.54% (active) in the assay on UACC-62 melanoma; -67% (active) in the assay with LOX IMVI melanoma. For the same molecule, in the assay on SK-MEL-28 melanoma, the growth was 2.8% (active).
For the molecule `CN1CCN(Cc2ccc(NC(=O)c3[nH]ncc3Nc3ccnc4ccsc34)cc2)CC1`, the growth in the assay on DU-145 prostate was 14.7%; in the assay on K-562 leukemia, 26.5%; with MALME-3M melanoma, 60.6%; with MDA-MB-231 breast, 12.6%; in the assay on RXF 393 renal, -44.9% (active); with SF-268 CNS, 20.3%. Further, the growth in the assay on SF-295 CNS was 56.6%; with SF-539 CNS, 2.32% (active); in the assay on UACC-257 melanoma it was 85.7%; in the assay with M14 melanoma, 48.9%; in the assay on HCT-15 colon, 66.4%; with HT29 colon, 30.1%. For the same molecule, the growth with SNB-75 CNS is 20.5%; with U251 CNS it was 29.2%; in the assay with PC-3 prostate, 34%; in the assay on SK-MEL-5 melanoma it was 38.4%; with UACC-62 melanoma, 64.1%; in the assay on LOX IMVI melanoma it was 0.622% (active). The growth with SK-MEL-28 melanoma is 54.9%.
Take `CNc1cc2nc3cc(NC)c(C)cc3cc2cc1C`: the growth is 18.5% with DU-145 prostate; 21.1% in the assay on K-562 leukemia; 41.3% in the assay with MALME-3M melanoma; 28.7% in the assay on MDA-MB-231 breast; 11.9% with RXF 393 renal; 11.3% with SF-268 CNS. Also, the growth was 10% with SF-295 CNS; 10.4% in the assay with SF-539 CNS; 29.2% in the assay on UACC-257 melanoma; 24.8% in the assay on M14 melanoma; 11.1% with HCT-15 colon; 10% in the assay with HT29 colon. The growth was 16.5% with SNB-75 CNS; 9.07% (active) in the assay on U251 CNS; 18.2% with PC-3 prostate; 35.7% in the assay on SK-MEL-5 melanoma; 45.7% in the assay on UACC-62 melanoma; 6.5% (active) in the assay on LOX IMVI melanoma. The growth with SK-MEL-28 melanoma was 46%.
